Laboratory results as given in the supplement of paper PMC13380429.

Tests used:
[1] = test system: Vero E6 infected with SARS-CoV-2; experiment: morphology score (similarity to uninfected cells); higher = more like uninfected cells; settings: 24 h
[2] = test system: Vero E6 infected with SARS-CoV-2; experiment: SARS-CoV-2 infection rate relative to infected DMSO; higher = more infection, active = 60 or less; settings: 24 h

Row | Compound | morphology score [1] | SARS-CoV-2 infection rate [2]
1 | C[C@@H]1COCCN1c1cc(=O)n2c(n1)N(Cc1cncc(Cl)c1)[C@H](C(F)(F)F)CC2 (0.833333 µM) | 0.55 | 70% (inactive)
2 | Nc1nccc2c1ncn2[C@@H]1O[C@H](CO)[C@@H](O)[C@@H]1O [3-deazaadenosine] (10 µM) | 0.123 | 106% (inactive)
3 | CC(C)(C)C(=O)OCOC(=O)[C@@H]1N2C(=O)[C@@H](NC(=O)[C@H](N)c3ccccc3)[C@H]2SC1(C)C [pivampicillin] (10 µM) | 0.0461 | 106% (inactive)
4 | CCCCNc1cc(C(=O)O)cc(S(N)(=O)=O)c1Oc1ccccc1 [bumetanide] (10 µM) | 0.0462 | 102% (inactive)
5 | CN1C(=O)CN=C(c2ccccc2)c2cc(Cl)ccc21 [diazepam] (10 µM) | 0.0883 | 108% (inactive)
6 | O=C1CCCCCCCCCCCCCCO1 [oxacyclohexadecan-2-one] (10 µM) | -0.0503 | 106% (inactive)
7 | N#Cc1cc(-c2n[nH]c(-c3ccncc3)n2)ccn1 [topiroxostat] (10 µM) | 0.145 | 94.5% (inactive)
8 | CC1(C)OC[C@H](NC(=O)Nc2ccc(Br)cc2Br)[C@H](c2ccccc2)O1 (10 µM) | -0.142 | 112% (inactive)
9 | Nc1ncc(Cc2ccc(Br)cc2)s1 (10 µM) | 0.13 | 102% (inactive)
10 | COc1ccccc1N1CCN(CCN2C(=O)c3ccccc3C(C)(C)C2=O)CC1 (10 µM) | 0.213 | 100% (inactive)
11 | CC[C@@H](CO)NC(=O)[C@@H]1C=C2c3cccc4c3c(cn4C)C[C@H]2N(C)C1 [methysergide] (10 µM) | 0.0741 | 110% (inactive)
